Reference: PubChem BioAssay
Inconclusive results are not listed. Calls of active or inactive are those of the source.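 The calls were made as follows, unless noted: active = viability increase at or above a cutoff of the median across tested compounds plus 3 SD (cut at about 8.5% in these data, passing the limit was not always enough); inconclusive = some gains above the cutoff, reason not given; inactive = the rest.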

Experiment: doxorubicin toxicity protection in MRP-1 cells – H69AR cells, CellTiter-Glo, duplicate, MRP-1 activator project, pilot screen (AID 807);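 also: compound pretreatment 18-22 h then 72 h combined with doxorubicin; 0% = doxorubicin alone and 100% = vehicle without doxorubicin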
Conditions: H69AR viability with doxorubicin, CellTiter-Glo luminescence; at 10 µM; active compounds read high

| Structure (SMILES) | viability increase |
| --- | --- |
| CCOCCOC(=O)C1=C(C)N(C)C(=O)NC1c1ccccc1Cl (stereo not given) | -1.78% (inactive) |
| COc1ccc(C(=O)NCC(c2cccnc2)N2CCN(c3ccccc3)CC2)cc1OC (stereo not given) | -2.1% (inactive) |
| CCCCCCN=CC1=C(O)C(C(=O)OC)C(C)(C)CC1=O (stereo not given) | 1.15% (inactive) |
| COCCN1C=C(C(=O)OC)C(c2ccc3c(c2)OCO3)C(C(=O)OC)=C1 | 2.8% (inactive) |
| CCCCCOC(=O)Cn1c(=O)oc2ccccc21 | -1.13% (inactive) |
| O=C(NCc1ccco1)c1nnc(Cc2ccc(F)cc2)o1 | -0.65% (inactive) |
| CCOC(=O)CSc1nc2sc(C(=O)O)c(C)c2c(=O)[nH]1 | -1.82% (inactive) |
| COc1ccc(NC(=O)C2c3cc(OC)c(OC)cc3C(=O)N(C)C2c2cccnc2)cc1OC (stereo not given) | -3.2% (inactive) |
| Fc1ccc(-n2[nH]nnc2=S)cc1N1CCCC1 | -1.28% (inactive) |
| CCc1c(C)sc(NC(=O)c2cccs2)c1C(=O)OC(C)C | 4.48% (inactive) |
| COC(=O)c1cc(OC)c(OC)cc1NC(=O)c1c(-c2ccccc2Cl)noc1C | -5.69% (inactive) |
| CC1=C(C(=O)OCC2CCCO2)C(c2ccncc2)C2=C(CCCC2=O)N1 (stereo not given) | -1.77% (inactive) |
| COc1ccc(S(=O)(=O)N2CCC(C(=O)N3CCc4ccccc4C3)CC2)cc1OC | -2.24% (inactive) |
| O=C(CN1CCOc2ccccc21)N1CCC(Cc2ccccc2)CC1 | -3.42% (inactive) |
| CCOCCCNC(=O)C(c1ccc(Cl)cc1)N1CCN(c2ccccc2)CC1 (stereo not given) | -2.39% (inactive) |
| COC(=O)c1c(NC(=O)CSc2nnnn2-c2ccccc2)sc2c1CCC(C)C2 (stereo not given) | -1.07% (inactive) |
| COC(=O)C1C(C(C)C)N(c2ccccc2)OC1(C)O (stereo not given) | -4.25% (inactive) |
| O=C(CCSCCC(=O)NCc1cccs1)NCc1cccs1 | -1.73% (inactive) |
| CCOc1ccc(-n2c(SCC(=O)NCc3ccco3)nc3c([nH]c4ccccc43)c2=O)cc1 | -3.17% (inactive) |
| Cc1ccc2oc(=O)c3cnn(CC(=O)NCCN(C)C)c3c2c1 | 0.12% (inactive) |

| Structure (SMILES) | viability increase |
| --- | --- |
| Cc1ccc(C(C)C)c(OCC(=O)N2CCOCC2)c1 | -0.67% (inactive) |
| Cc1ccc(-c2nnc(SCC(=O)Nc3ccccc3F)o2)cc1 | -0.16% (inactive) |
| c1ccc(CN2CCN(c3nc4ccccc4n4cnnc34)CC2)cc1 | -1.7% (inactive) |
| O=C(Cn1nc(C(=O)O)c2ccccc2c1=O)NCC1CCCO1 (stereo not given) | -0.44% (inactive) |
| Cc1ccc2c(c1)c1c(n2CC(O)CN2C(=O)CNC2=O)C(=O)CCC1 (stereo not given) | 4.52% (inactive) |
| CCCCNc1ncnc2c1cnn2-c1ccc(Cl)cc1 | -6.6% (inactive) |
| Cc1ccc(-n2ncc3c(NCCCn4ccnc4)ncnc32)c(C)c1 | -0.58% (inactive) |
| CCOC(=O)c1sc(NC(=O)C2CCCO2)c(C(=O)OCC)c1C (stereo not given) | -2.56% (inactive) |
| CC(C)Oc1ccc(N2CC(C(=O)Nc3ccc4c(c3)OCO4)CC2=O)cc1 (stereo not given) | -0.37% (inactive) |
| CC(=O)c1cc(F)c(N2CCN(CCC#N)CC2)cc1C | -0.38% (inactive) |
| CC12CC(NC(=O)N1CCc1ccccc1)c1ccccc1O2 (stereo not given) | -3.43% (inactive) |
| COc1ccc2nc(NC(=O)c3ccc4ncsc4c3)sc2c1 | -3.84% (inactive) |
| CCOC(=O)c1c(NC(C)=O)no[n+]1[O-] | -2.24% (inactive) |
| COc1ccc(N2CCN(CCCNS(=O)(=O)c3ccc4c(c3)oc(=O)n4C)CC2)cc1 | 0.06% (inactive) |
| Cn1c(C(=O)N2CCCCCC2)cc2c(=O)n(C)c3ccccc3c21 | -3.27% (inactive) |
| COc1ccc(N(CC(=O)Nc2cc(OC)ccc2OC)S(=O)(=O)c2c(C)nn(C)c2C)cc1 | -4.82% (inactive) |
| Cn1c2ccc(Cl)cc2c2nc3ccccc3nc21 | -5.07% (inactive) |
| COc1ccc(C(=O)N2CCC(C(=O)Nc3ccc(OC)c(OC)c3)CC2)cc1 | -0.38% (inactive) |
| Cc1ccc(O)c(-c2cc(C(F)(F)C(F)F)nc(-c3ccccc3)n2)c1 | -5.33% (inactive) |
| COc1ccccc1-c1nnc(SCC(=O)N2CCOCC2)o1 | -3.69% (inactive) |

Experiment: viability of HCT116 without oncogenic beta-catenin – human colon tumor cells, pilot screen (AID 823;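 active = cell viability at or below a set limit in both duplicate runs, the limit being the all-compound median minus 4 SD, cut at about 23% in these data, passing the limit was not always enough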;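 also: 0% = wells killed by 20 µM Hyamine and 100% = untreated DMSO cell wells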)
Conditions: HCT116 beta-catenin knockout viability, CellTiter-Glo, 60 h; at 10 µM; active compounds read low

| Structure (SMILES) | viability |
| --- | --- |
| CCOCCOC(=O)C1=C(C)N(C)C(=O)NC1c1ccccc1Cl (stereo not given) | 101% (inactive) |
| COc1ccc(C(=O)NCC(c2cccnc2)N2CCN(c3ccccc3)CC2)cc1OC (stereo not given) | 97.6% (inactive) |
| CCCCCCN=CC1=C(O)C(C(=O)OC)C(C)(C)CC1=O (stereo not given) | 95.1% (inactive) |
| COCCN1C=C(C(=O)OC)C(c2ccc3c(c2)OCO3)C(C(=O)OC)=C1 | 97.9% (inactive) |
| CCCCCOC(=O)Cn1c(=O)oc2ccccc21 | 90.3% (inactive) |
| O=C(NCc1ccco1)c1nnc(Cc2ccc(F)cc2)o1 | 105% (inactive) |
| CCOC(=O)CSc1nc2sc(C(=O)O)c(C)c2c(=O)[nH]1 | 102% (inactive) |
| COc1ccc(NC(=O)C2c3cc(OC)c(OC)cc3C(=O)N(C)C2c2cccnc2)cc1OC (stereo not given) | 94.8% (inactive) |
| Fc1ccc(-n2[nH]nnc2=S)cc1N1CCCC1 | 104% (inactive) |
| CCc1c(C)sc(NC(=O)c2cccs2)c1C(=O)OC(C)C | 77.5% (inactive) |
| COC(=O)c1cc(OC)c(OC)cc1NC(=O)c1c(-c2ccccc2Cl)noc1C | 66.3% (inactive) |
| CC1=C(C(=O)OCC2CCCO2)C(c2ccncc2)C2=C(CCCC2=O)N1 (stereo not given) | 98.9% (inactive) |
| COc1ccc(S(=O)(=O)N2CCC(C(=O)N3CCc4ccccc4C3)CC2)cc1OC | 89.4% (inactive) |
| O=C(CN1CCOc2ccccc21)N1CCC(Cc2ccccc2)CC1 | 88% (inactive) |
| CCOCCCNC(=O)C(c1ccc(Cl)cc1)N1CCN(c2ccccc2)CC1 (stereo not given) | 87% (inactive) |
| COC(=O)c1c(NC(=O)CSc2nnnn2-c2ccccc2)sc2c1CCC(C)C2 (stereo not given) | 84.4% (inactive) |
| COC(=O)C1C(C(C)C)N(c2ccccc2)OC1(C)O (stereo not given) | 103% (inactive) |
| O=C(CCSCCC(=O)NCc1cccs1)NCc1cccs1 | 94.5% (inactive) |
| CCOc1ccc(-n2c(SCC(=O)NCc3ccco3)nc3c([nH]c4ccccc43)c2=O)cc1 | 68.5% (inactive) |
| Cc1ccc2oc(=O)c3cnn(CC(=O)NCCN(C)C)c3c2c1 | 101% (inactive) |

| Structure (SMILES) | viability |
| --- | --- |
| Cc1ccc(C(C)C)c(OCC(=O)N2CCOCC2)c1 | 99.3% (inactive) |
| Cc1ccc(-c2nnc(SCC(=O)Nc3ccccc3F)o2)cc1 | 41.8% (inactive) |
| c1ccc(CN2CCN(c3nc4ccccc4n4cnnc34)CC2)cc1 | 94.8% (inactive) |
| O=C(Cn1nc(C(=O)O)c2ccccc2c1=O)NCC1CCCO1 (stereo not given) | 103% (inactive) |
| Cc1ccc2c(c1)c1c(n2CC(O)CN2C(=O)CNC2=O)C(=O)CCC1 (stereo not given) | 101% (inactive) |
| CCCCNc1ncnc2c1cnn2-c1ccc(Cl)cc1 | 17.3% (active) |
| Cc1ccc(-n2ncc3c(NCCCn4ccnc4)ncnc32)c(C)c1 | 88.8% (inactive) |
| CCOC(=O)c1sc(NC(=O)C2CCCO2)c(C(=O)OCC)c1C (stereo not given) | 102% (inactive) |
| CC(C)Oc1ccc(N2CC(C(=O)Nc3ccc4c(c3)OCO4)CC2=O)cc1 (stereo not given) | 106% (inactive) |
| CC(=O)c1cc(F)c(N2CCN(CCC#N)CC2)cc1C | 105% (inactive) |
| CC12CC(NC(=O)N1CCc1ccccc1)c1ccccc1O2 (stereo not given) | 74.9% (inactive) |
| COc1ccc2nc(NC(=O)c3ccc4ncsc4c3)sc2c1 | 81.3% (inactive) |
| CCOC(=O)c1c(NC(C)=O)no[n+]1[O-] | 104% (inactive) |
| COc1ccc(N2CCN(CCCNS(=O)(=O)c3ccc4c(c3)oc(=O)n4C)CC2)cc1 | 94.3% (inactive) |
| Cn1c(C(=O)N2CCCCCC2)cc2c(=O)n(C)c3ccccc3c21 | 94.9% (inactive) |
| COc1ccc(N(CC(=O)Nc2cc(OC)ccc2OC)S(=O)(=O)c2c(C)nn(C)c2C)cc1 | 95.6% (inactive) |
| Cn1c2ccc(Cl)cc2c2nc3ccccc3nc21 | 74.7% (inactive) |
| COc1ccc(C(=O)N2CCC(C(=O)Nc3ccc(OC)c(OC)c3)CC2)cc1 | 89.7% (inactive) |
| Cc1ccc(O)c(-c2cc(C(F)(F)C(F)F)nc(-c3ccccc3)n2)c1 | 66.7% (inactive) |
| COc1ccccc1-c1nnc(SCC(=O)N2CCOCC2)o1 | 93.8% (inactive) |
